Potency data for 21 compounds are collected here from PubChem BioAssay (NCATS).

“And” between values parts separate entries of the source, which are not always exact repeats. Equal values may be shown once. Results filed as inconclusive are left out. A call without a number means that no potency is given here. The source made the active and inactive calls. Calls come from the whole dose curve; as a rule, active = well fitted cell-killing curve with a large enough effect; inconclusive = small, poorly fitted or top-dose-only effect, or effect the other way; inactive = no such curve, though single readings can be large or run the other way.
Potency is the fitted concentration of half-maximal effect.

This assay can be described thus: qHTS of pediatric cancer cell lines to identify multiple opportunities for drug repurposing: Confirmatory screen for LAN-5 cells (AID 1347113). Note: nearly all actives have a fitted effect of over 65% in size. The following applies: LAN-5 neuroblastoma cell viability; series mostly up to 45.9 µM. From the text: Drug repurposing or repositioning has been offered as a strategy for drug development in oncology programs. This approach has special potential for childhood cancers and other rare or orphan diseases, where the expected return on new drug development has been a disincentive to pharmaceuticals.
In this project we exploit the poly-pharmacology of drugs to discover new indications via phenotypic screening of a panel of 19 well-characterized cell lines derived from solid tumors seen in children and adolescents. The goal is to identify approved drugs with previously unrecognized anticancer properties that has the potential to reveal new mechanisms and biological processes involved in carcinogenesis or drug resistance. We employed a titration-based paradigm (quantitative high-throughput screening or qHTS), where all compounds were tested at multiple concentrations for their effect on cell viability. Concentration-response curves (CRCs) were derived directly from the primary screen, and both potency and efficacy values were used to identify compounds with robust bioactivity profiles. We screened the NIH Chemical Genomics Center (NCGC) Pharmaceutical Collection (NPC) and Mechanism Interrogation Plate (MIPE) small molecule collections of approved and investigational compounds against these cell lines; and measured metabolically active cells after 48 hours of compound treatment as a proxy for cell viability.
Assay Submitter: Nathalia J. Martinez, National Center for Advancing Translational Sciences, National Institutes of Health, Rockville, MD, USA; email: natalia.martinez@nih.gov
[1] Shen, M et al. Quantitative high-throughput phenotypic screening of pediatric cancer cell lines identifies multiple opportunities for drug repurposing. Oncotarget 2017 Dec 19;9(4):4758-4772. PMID 29435139.
The cells were obtained from University of North Carolina (UNC), Pediatric Preclinical Testing Program (PPT), and Coriell Institute (CI).
qHTS cell viability assay:
Cells were assayed in growth media at a density of 500-1,000 cells/well. Five microliters of cells were dispensed into 1,536-well, white, solid-bottom, TC-treated plates (Greiner Bio One) using a multidrop dispenser and incubated at 37 degrees C, 5% CO2, under a humidified atmosphere for 5 hours. Twenty-three nanoliters of compounds and controls (neutral control DMSO or positive control bortezomib at final concentration of 2.3 µM) were subsequently transferred by Kalypsys pintool. For primary screens, the MIPE collection was tested at 11-point dilutions (final concentrations range from 0.78 nM to 46 µM) and the NPC collection at 8-point dilutions (final concentrations range from 0.59 nM to 46 µM). Compounds tested in follow-up screens were assayed at 11-point dilutions. Cells were incubated for 48 hours, followed by addition of 3 µL of CellTiter-Glo (Promega). After a 15 min incubation at room temperature, samples were analyzed for luminescence intensity using a ViewLux High-throughput CCD imager equipped with clear filters.
(In general: Quantitative high-throughput screening tests each substance at several concentrations.)
As to `CC1(C)C(=O)N(CCN2CCC(C(=O)c3ccc(F)cc3)CC2)c2ccccc21`, the Potency entry is “inactive”. The value for `O=C(CCc1ccc(O)cc1)c1c(O)cc(O)cc1O` was “inactive”.

Take `CC[C@]1(O)C[C@H]2CN(CCc3c([nH]c4ccccc34)[C@@](C(=O)OC)(c3cc4c(cc3OC)N(C=O)[C@H]3[C@@](O)(C(=O)OC)[C@H](OC(C)=O)[C@]5(CC)C=CCN6CC[C@]43[C@@H]65)C2)C1`: the Potency was 58.5 nM (active) and 827 nM (active). On to `Nc1ncn([C@H]2C[C@H](O)[C@@H](CO)O2)c(=O)n1`, for which the Potency entry was “inactive”. With `Cc1cc(C2CCCCC2)n(O)c(=O)c1`, the Potency was 5.85 µM (active). Take `CC(C)C[C@H](NC(=O)[C@H](Cc1ccccc1)NC(=O)c1cnccn1)B(O)O`: the Potency is 0.0329 µM (active).

Regarding `Oc1ccc(-c2nc(-c3ccc(F)cc3)c(-c3ccncc3)[nH]2)cc1`, the Potency is 1.04 µM (active). The value for `Nc1ccn([C@@H]2O[C@H](CO)[C@@H](O)C2O)c(=O)n1` (stereo partly specified) was “inactive”; that for `CN(C)c1ccc(O)c2c1C[C@H]1C[C@H]3[C@H](N(C)C)C(=O)C(C(N)=O)=C(O)[C@@]3(O)C(=O)C1=C2O` was “inactive”; that for `CCN(CC)C(=S)SSC(=S)N(CC)CC` was 0.147 µM (active). For the compound `C[C@]12CCC(=O)C=C1CC[C@@H]1[C@H]2[C@@H](O)C[C@@]2(C)[C@H]1CC[C@]2(O)C(=O)CO`, the Potency entry was “inactive”. Regarding `O=C(NCC1CCCCN1)c1cc(OCC(F)(F)F)ccc1OCC(F)(F)F` (stereo unspecified), the Potency result is “inactive”. The value for `CC(S)C(=O)NCC(=O)O` (stereo unspecified) was “inactive”; that for `C=C(c1ccc(C(=O)O)cc1)c1cc2c(cc1C)C(C)(C)CCC2(C)C` was “inactive”; that for `CN(C)c1ccc2nc3ccc(=[N+](C)C)cc-3sc2c1` was 3.69 µM (active). For `O=C1c2c(O)cc(O)cc2OC(c2ccc(O)c(O)c2)C1O` (stereo unspecified), the Potency result was “inactive”.

As for `CCOc1cc(CC(=O)N[C@@H](CC(C)C)c2ccccc2N2CCCCC2)ccc1C(=O)O`, the Potency entry was “inactive”.

In the case of `Cc1ccc(Nc2nccc(N(C)c3ccc4c(C)n(C)nc4c3)n2)cc1S(N)(=O)=O`, the Potency entry is “inactive”.

With `Clc1ccc(C(Cn2ccnc2)OCc2ccsc2Cl)c(Cl)c1` (stereo unspecified), the Potency is 20.8 µM (active).

`c1cnc2cc3c(cc2n1)C1CNCC3C1`: the Potency entry was “inactive”. For `CCCCc1ccc2nc(NC(=O)OC)[nH]c2c1`, the Potency is 8.27 µM (active).
